How the values were obtained:
Assay in all cases: PBM binding z-score (relative to random genomic background probes); higher = stronger binding; sequences stand for … in GC…GCGATTGACAGCGTAGAATGAAGG
[1] = test system: FXR:RXRa (NR concentration 270 nM, RXRa partner concentration 90 nM)
In short: (§1)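 Binding buffer was PBS pH 7.4 with 2% milk, 0.02% Triton X-100, 1 mM DTT, 0.2 mg/mL BSA and 0.4 mg/ml salmon testes DNA. In it, ligand-free nuclear receptor dimers were incubated 1 h on custom Agilent 4×180K protein-binding microarrays carrying double-stranded probes. Antibodies against each partner (one per run) detected binding, and z-scores were calculated against random background probes after regression normalization of scanned fluorescence.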

[2] = test system: LXRa:RXRa (NR concentration 270 nM, RXRa partner concentration 90 nM)
In short: as §1

[3] = test system: LXRa homodimer (NR concentration 270 nM)
In short: as §1

[4] = test system: LXRb:RXRa (NR concentration 270 nM, RXRa partner concentration 90 nM)
In short: as §1

[5] = test system: LXRb homodimer (NR concentration 270 nM)
In short: as §1

[6] = test system: PPARa:RXRa (NR concentration 270 nM, RXRa partner concentration 90 nM)
In short: as §1

[7] = test system: PPARg:RXRa (NR concentration 180 nM, RXRa partner concentration 90 nM)
In short: as §1

[8] = test system: PPARg:RXRa 270nM:90nM, anti-RXR (NR concentration 270 nM, RXRa partner concentration 90 nM)
In short: as §1

[9] = test system: PPARg:RXRa 30nM:10nM, anti-RXR (NR concentration 30 nM, RXRa partner concentration 10 nM)
In short: as §1

[10] = test system: PPARg:RXRa 90nM:30nM, anti-RXR (NR concentration 90 nM, RXRa partner concentration 30 nM)
In short: as §1

Sequence	PBM binding z-score [1]	PBM binding z-score [2]	PBM binding z-score [3]	PBM binding z-score [4]	PBM binding z-score [5]	PBM binding z-score [6]	PBM binding z-score [7]	PBM binding z-score [8]	PBM binding z-score [9]	PBM binding z-score [10]
CGTTACGGGTCACTCCAGGTTATAGCATCGGAGT	4.94	7.62	1.6	5.34	-0.0358	4.67	3.44	4.08	1.42	2.69
TCTTGTAGATCAACAGGAGGTGAAGAAAGATCGA	0.155	0.134	-0.343	0.298	-0.585	0.798	-0.0204	1.4	2.7	2.04
CGTCCAAGGTCATAGGAGGTCAGGGAAGACAGAT	7.91	7.63	5.15	6.25	0.687	6.17	6.03	5.99	2.83	4.83
ATATGTATGTTACATCCGGGTCATTCAGGCTATG	1.15	1.58	0.696	2.06	0.763	2.94	1.75	1.55	0.754	1.22
GTACCAAGGTGAATATGTCGTTGATGAGTAGGCG	0.455	0.146	-0.0291	-0.0194	-0.329	0.873	0.753	0.42	0.0719	0.185
CATACAGGGTCAGCTAGGCCAGATTAGGGACGGC	4.11	2.99	-0.059	2.4	0.391	4.38	3.11	2.96	0.713	1.62
CCTACTGCGCCATTCAGAGGTCATTGATCATATG	3.32	4.74	7.35	4.35	1.54	3.8	0.615	1.89	0.275	0.91
CAAACTAGGTCAAAGGTTAAAGTCGAGCCAACCA	7.41	5.99	2.37	5.56	1.22	7.61	13.6	11.3	13	13.7
CTCGAAAGGTCGTGCTCAGGGGAGTATACCAAAC	4.81	3.33	0.243	3.32	0.229	4.69	2.3	3.33	0.905	2.16
GCATATAGGTAATACACGGTGAAAGTCCGATTGT	0.145	0.988	0.163	-0.0915	-0.496	0.9	0.912	0.806	0.349	0.684
GCGTCTGGGGCATCAGCAGGTTACCATAACTTAA	-0.332	-0.363	-0.529	0.524	-0.962	0.996	0.169	0.239	-0.644	-0.174
TCTTGTAGATCACAGGTTAAGAAAGCCGAAGCCT	0.701	0.575	-0.161	0.714	-0.0792	2.09	2.74	4.44	3.81	4.64
CGTACTGGGCCATCAGGTCATTGATATCAACGTT	1.44	1.12	0.948	1.53	-0.168	2.78	2.86	3.82	1.21	3.32
ATATGTAGGTTACATCCGGGTCATTGAGGCTATG	2.34	4.14	1.44	2.74	1.01	4.44	5.78	5.04	2.75	4.39
AGTCAAAGTACACTAGGTAACGTAAGATTCAGCT	-0.108	-0.26	-0.164	-0.273	0.0714	0.196	1.13	0.666	0.149	0.295
CGTCCAAGGTCATAGGAGGTCAGTGCAGACAGAT	7.64	7.34	5.11	6.24	1.16	5.7	5.88	5.67	2.19	4.56
CGAACTAGGCCAAGGACAGTGAATCTCCGCACGC	-0.241	-0.713	-0.191	-0.883	-0.975	1.04	1.69	1.53	-0.0892	0.672
CACACTAGGTCACCGGAAGGTCAAAGTCCGCATG	6.4	6.18	6.43	5.72	2.16	6.24	8.71	7.07	4.59	6.32

From the supplement of paper PMC6555819
